Measurements from the supplement of paper PMC10338343.
± gives the standard deviation.

Tested on: MILI (PIWIL2) piRISC loaded with L1MC piRNA (26 nt)
Test: pre-steady-state target cleavage rate (min^-1); guide: L1MC piRNA 5'p-UAACUAAAUACUAUGCAAGCUGUAGG; MIWI and MILI are mouse PIWI proteins and EfPiwi is from a freshwater sponge; tags in brackets are library labels; higher = faster piRNA-guided slicing of the target
Settings: auxiliary factor: 500 nM mouse GTSF1
In short: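 Sequencing of uncleaved targets, normalised to depth and to weakly complementary targets, was the readout of this Cleave-'n-Seq assay. A transcribed, DNA-blocked target RNA library (0.1 nM) was mixed with 1 nM active affinity-purified piRISC carrying one synthetic guide, with or without 500 nM GTSF1 partner protein, in HEPES–potassium acetate buffer at 33 °C for 0–8 or 0–960 min. Three trials were pooled, k3 was capped at 0.0001 min^-1, and a burst-and-steady-state fit gave the pre-steady-state cleavage rate.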

| Sequence | pre-steady-state target cleavage rate |
| --- | --- |
| UCCUGGAUGUCCUUGCAUUCAAUUUAGUUA | 0.00852 ± 0.0047 |
| UCCUGGAUGUGCUUCCAUAGUAUUUAGUUA | 0.0271 ± 0.0077 |
| UCCUCCUACAGCUUGCAAUGUAUUUAGAAA | 0.0725 ± 0.016 |
| UCCUGGAACAGCUUGCAUCAGUAUUUAGUUA | 0.0151 ± 0.0061 |
| UCCUGGAUCAGCUUGCAUAGUAUAAAGAAA | 0.0366 ± 0.01 |
| UCCUGGAACAGCUUGCAAAGUAUUUUCAAA | 0.0111 ± 0.0049 |
| UCCUGGAUGUCGAACCUAUAGUAUUUAGUUA | 0.00362 ± 0.0029 |
| UCCUGGUACAGCUUGCUUAGUAUUUUCAAA | 0.0244 ± 0.0078 |
| UCCUGCUACAGCUUGCAUACUAUUUACAAA | 0.0741 ± 0.024 |
| UCCUGGAUCACCUUGCAUAGUAUAUAGUUA | 0.227 ± 0.041 |
| UCCUCCUACAGCUAGCAUAGUAUUUUCAAA | 0.137 ± 0.027 |
| UCCUGGUACAGCUUGCAUAGUUUUUUGUUA | 0.0564 ± 0.015 |
| UCCUGGAUCAGCUUGCAUAGAAAUUAGUUA | 0.0245 ± 0.0096 |
| UCCUGGAACAGCUUGCAUUGUAUUUACUUA | 0.163 ± 0.028 |
| UCCUGGAUGUCGAAGCAUAGUAUUUGAGUUA | 0.0579 ± 0.012 |
| UCCUGGAUCAGCUUGCAUAGAAUUUAGAAA | 0.0123 ± 0.0052 |
| UCCUGGAUGUCGAACCAUAGAAUUUUGUUA | 0.251 ± 0.13 |
| UCCUGGAACACCUUGCAUAGUUUUUAGUUA | 0.0237 ± 0.0067 |
| UCCUGGUACACCUUGGAUAGUAUUUAGUUA | 0.223 ± 0.069 |
| UCCUGGUACACCUUGCAUAGUAUUUACAAA | 0.046 ± 0.018 |
| UCCUCCUACAGGUUGCAUAGUAUUUACUUA | 0.0691 ± 0.015 |
| UCCUGGAUGAGCUUGCAUUGAAUUUAGUUA | 0.00697 ± 0.0027 |
| UCCUGGAACAGCUUGCAAAGUAUUUAGAAA | 0.166 ± 0.038 |
| UCCUGGUAGAGCUUGCAUAGUAUUUACUUA | 0.0436 ± 0.012 |
